Test results taken from PubChem BioAssay.
Activity calls are given as the source filed them. Unless noted, no rule for the calls is given here.

Columns and labels:
[1] = HepG2 liver cancer cell viability effects, profiling panel, resazurin fluorescence, 24 h, PK04 Diversity Set (AID 1172); settings: higher = more signal; also: test concentration not given here
[2] = basal S. cerevisiae growth modulation, no modifier, primary screen, OD600, strain BY4716, 24 h, basal condition (AID 1173); settings: OD600, 24 h, higher = more signal, called active from +8 up or from −8 down
[3] = MM1S myeloma cell viability, profiling panel, resazurin fluorescence, basal, 24 h, PK04 Diversity Set (AID 1174); settings: higher = more signal, called active from +8 up or from −8 down;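 also: MM1S multiple myeloma cell line; test concentration not given here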
[4] = target: Dihydroorotate dehydrogenase (quinone), mitochondrial (Plasmodium falciparum (isolate 3D7)) (UniProt Q08210); experiment: PfDHODH enzyme inhibitors, primary screen, biochemical, C-terminal His tag, absorbance 600 nm (AID 1175); settings: DCIP absorbance 600 nm, higher = more signal, called active from +8 up or from −8 down;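 also: recombinant parasite enzyme with a five histidine tag at its C terminus; test concentration not given here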
Dihydroorotate dehydrogenase (quinone), mitochondrial (Plasmodium falciparum (isolate 3D7)), sequence (Q08210 whole entry, looked up): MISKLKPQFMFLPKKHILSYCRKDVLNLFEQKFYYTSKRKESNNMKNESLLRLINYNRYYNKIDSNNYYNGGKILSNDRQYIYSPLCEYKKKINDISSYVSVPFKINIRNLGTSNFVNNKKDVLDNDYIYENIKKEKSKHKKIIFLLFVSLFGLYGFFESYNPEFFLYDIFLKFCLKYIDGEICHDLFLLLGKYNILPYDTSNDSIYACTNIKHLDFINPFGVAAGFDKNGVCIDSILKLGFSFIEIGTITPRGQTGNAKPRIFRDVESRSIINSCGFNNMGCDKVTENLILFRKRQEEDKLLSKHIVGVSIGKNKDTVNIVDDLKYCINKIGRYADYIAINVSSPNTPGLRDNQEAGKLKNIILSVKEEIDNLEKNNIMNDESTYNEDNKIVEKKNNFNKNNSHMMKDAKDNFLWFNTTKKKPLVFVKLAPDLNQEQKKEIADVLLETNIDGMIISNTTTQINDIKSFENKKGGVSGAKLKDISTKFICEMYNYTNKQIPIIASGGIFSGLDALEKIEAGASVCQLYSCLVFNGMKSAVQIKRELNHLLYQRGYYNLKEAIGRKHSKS

[5] = P. aeruginosa biofilm formation inhibitors, primary screen, strain PAO1, LB-PBS medium, absorbance 600 nm (AID 1176); also: test concentration not given here; settings: P. aeruginosa PAO1 growth/biofilm, A600, 12 h; higher = more signal
[6] = S. cerevisiae RM11-1a growth modifiers, primary screen, strain RM11-1a, OD600, basal, 24 h (AID 1177); settings: OD600, 24 h, higher = more signal, called active from +8 up or from −8 down;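 also: cultures grown under basal conditions with no added stressor; test concentration not given here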
[7] = E. coli acrAB mutant growth effects, primary screen, E. coli filamentation inducers, strain DRC39, OD650, 24 h (AID 1178); settings: higher = more signal, called active from +8 up or from −8 down;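 also: growth measured as culture turbidity by optical density at 650 nm; test concentration not given here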
[8] = E. coli acrAB mutant growth effects, primary screen, E. coli filamentation inducers, strain DRC39, OD650, 48 h (AID 1179);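 also: screen aims at cell division blockers that make cells filament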; settings: E. coli DRC39 delta-acrAB growth, higher = more signal, called active from +8 up or from −8 down
[9] = RPMI8226 myeloma cell viability, profiling panel, resazurin fluorescence, basal, 24 h, PK04 Diversity Set (AID 1180); settings: higher = more signal;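 also: RPMI8826 multiple myeloma cell line at 5000 cells per well; test concentration not given here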
[10] = target: E3 ubiquitin-protein ligase XIAP (Homo sapiens) (UniProt P98170); experiment: XIAP binders, primary screen, biophysical, small-molecule microarray, fluorescence 635 nm (AID 1181); settings: small-molecule microarray binding, higher = more signal;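 also: score merges 667 nm emission and signal to noise over triplicate slides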
E3 ubiquitin-protein ligase XIAP (Homo sapiens), sequence (P98170 whole entry, looked up): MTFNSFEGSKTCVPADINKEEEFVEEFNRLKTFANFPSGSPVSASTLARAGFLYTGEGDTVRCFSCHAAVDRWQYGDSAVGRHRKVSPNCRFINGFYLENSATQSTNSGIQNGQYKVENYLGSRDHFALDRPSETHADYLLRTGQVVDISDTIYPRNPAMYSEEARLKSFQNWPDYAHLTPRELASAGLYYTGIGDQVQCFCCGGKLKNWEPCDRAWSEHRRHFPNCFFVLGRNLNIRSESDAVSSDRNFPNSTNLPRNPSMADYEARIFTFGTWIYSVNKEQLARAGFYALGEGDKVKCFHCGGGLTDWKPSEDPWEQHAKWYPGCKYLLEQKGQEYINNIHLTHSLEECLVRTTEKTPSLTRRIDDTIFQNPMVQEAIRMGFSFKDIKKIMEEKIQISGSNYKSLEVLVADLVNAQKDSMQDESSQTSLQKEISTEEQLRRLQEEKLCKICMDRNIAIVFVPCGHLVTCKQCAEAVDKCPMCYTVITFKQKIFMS

Compound	z-score [1]	z-score [2]	z-score [3]	composite z-score [4]	z-score [5]	z-score [6]	z-score [7]	z-score [8]	z-score [9]	composite z-score [10]
CC(=O)NCCCC[C@@H]1NC(=O)[C@H]2C[C@@H](C(=O)NCCCCCN)[C@@H](c3ccc(O)cc3)N2C1=O	-0.508	1.26 (inactive)	-0.336 (inactive)	0.538 (inactive)	-0.13 (inactive)	1.08 (inactive)	-0.496 (inactive)	-0.696 (inactive)	-0.121	-0.224
O=C(NCCN1CCOCC1)[C@@H]1c2ccccc2C(=O)N(CC23CC4CC(CC(C4)C2)C3)[C@H]1c1ccc(CO)cc1	0.258	-1.18 (inactive)	0.631 (inactive)	0.533 (inactive)	-0.121 (inactive)	1.19 (inactive)	0.1 (inactive)	0.108 (inactive)	0.96	0.0593
COC(=O)[C@@]1(Cc2ccc(OC)cc2)[C@H]2c3cc(C(=O)N(C)C)n(Cc4c(CO)[nH]cc(C)c4=O)c3C[C@H]2CN1C(=O)c1ccccc1	-0.548	-0.0117 (inactive)	-1.06 (inactive)	-0.501 (inactive)	0.371 (inactive)	-0.463 (inactive)	-0.897 (inactive)	-0.542 (inactive)	-0.717	-0.127
CCCCCN1CC=CC23O[C@@H]4/C=C\CCCOC(=O)C4[C@H]2C(=O)N(CCO)[C@@H]3C1=O (stereo not given in full)	-0.192	-1.2 (inactive)	1.22 (inactive)	-0.195 (inactive)	0.938 (inactive)	-0.843 (inactive)	0.859 (inactive)	0.188 (inactive)	0.936	-0.0918
C=CCC(OC(C)=O)[C@@H]1[C@@H](N(Cc2ccc(-c3ccccc3)cc2)C(=O)Cc2ccc(OC)cc2)c2cc(OCCCO)ccc2N1C(=O)c1ccc2ccccc2c1 (stereo not given in full)	-0.555	-0.562 (inactive)	-0.536 (inactive)	-0.804 (inactive)	0.0914 (inactive)	-1.21 (inactive)	0.174 (inactive)	-0.339 (inactive)	0.186	0.202
[N-]=[N+]=NCc1ccccc1[C@H]1OC(c2ccc(OCCCO)cc2)=N[C@@]1(CCS(=O)(=O)c1ccccc1)C(=O)NCCN1CCOCC1	-0.152	0.256 (inactive)	0.285 (inactive)	0.12 (inactive)	1.13 (inactive)	-0.199 (inactive)	-0.178 (inactive)	-0.35 (inactive)	0.548	-0.115
COCCOC(=O)N1C(=O)[C@@]2(c3cc(C#CCCO)ccc31)[C@H](c1ccc(O)cc1)N1[C@H](c3ccccc3)[C@H](c3ccccc3)OC(=O)[C@H]1[C@@H]2C(=O)NC[C@H](O)c1ccccc1	1.63	0.597 (inactive)	0.763 (inactive)	0.612 (inactive)	1.66 (inactive)	1.06 (inactive)	1.04 (inactive)	1.67 (inactive)	1.2	0.0256
CN(C)CCCCCCNC(=O)[C@@H]1C[C@@H]2C(=O)N[C@@H](CCCC[N+](C)(C)C)C(=O)N2[C@@H]1c1cccc(OCCO)c1	0.473	-0.834 (inactive)	0.349 (inactive)	-2.9 (inactive)	0.0472 (inactive)	-1.75 (inactive)	1.03 (inactive)	1.62 (inactive)	-0.0472	0.141
COc1cc2c(cc1OC)CN(C(=O)[C@@H]1[C@H]3C(=O)O[C@H](c4ccccc4)[C@H](c4ccccc4)N3[C@H](c3ccc(O)cc3)[C@@]13C(=O)Nc1ccc(C#CC4=CCCCC4)cc13)CC2	0.192	0.45 (inactive)	0.466 (inactive)	-0.151 (inactive)	0.297 (inactive)	1.48 (inactive)	-0.0342 (inactive)	0.675 (inactive)	0.233	-0.0108
CC(C)C[C@@H]1NC(=O)[C@H]2C[C@@H](C(=O)O)[C@@H](c3cccc(OCCO)c3)N2C1=O	0.109	-0.25 (inactive)	-0.636 (inactive)	-1.19 (inactive)	0.202 (inactive)	-0.79 (inactive)	-0.191 (inactive)	0.421 (inactive)	0.462	0.0845
O=C1C2C=CC(C(O)C3CC=CCC3)N(Nc3ccc([N+](=O)[O-])cc3)C2C(=O)N1c1ccccc1 (stereo not given)	-0.681	-0.541 (inactive)	-0.428 (inactive)	0.354 (inactive)	1.29 (inactive)	-0.0935 (inactive)	-0.544 (inactive)	-0.861 (inactive)	-0.617	0.26
COCCCNC(=O)[C@@]1(c2ccc([N+](=O)[O-])cc2)CC(=O)N(C2CCCCC2)[C@@H]1c1ccc(CO)cc1I	0.545	-0.24 (inactive)	0.678 (inactive)	0.219 (inactive)	0.966 (inactive)	-0.251 (inactive)	0.0675 (inactive)	-0.279 (inactive)	1.16	0.0449
COc1ccc([Si](C)(C)[C@H]2[C@H](CC(=O)N3CCC[C@H]3CO)O[C@@]3(C(=O)N(C)c4ccccc43)[C@@H]2C)cc1	-0.395	0.264 (inactive)	-0.212 (inactive)	-0.269 (inactive)	1.32 (inactive)	0.554 (inactive)	0.133 (inactive)	-0.0566 (inactive)	-0.418	0.0473
COc1c(C)cc(-c2cc3c(c(CCc4ccccc4)n2)[Si](C(C)C)(C(C)C)O[C@H]3c2ccccc2)cc1C	-0.0275	0.597 (inactive)	0.135 (inactive)	0.0798 (inactive)	0.608 (inactive)	1.42 (inactive)	-0.754 (inactive)	-0.744 (inactive)	-3.7	-0.195
COC(=O)C(CC#Cc1ccc2c(c1)[C@]1(C(=O)N2)[C@H](C(=O)N2CCCCCCC2)[C@H]2C(=O)O[C@H](c3ccccc3)[C@H](c3ccccc3)N2[C@@H]1c1ccc(OCCO)cc1)C(=O)OC	0.883	1.43 (inactive)	0.229 (inactive)	-1.22 (inactive)	2.05 (inactive)	0.415 (inactive)	0.0679 (inactive)	-0.878 (inactive)	0.0283	2.59
COCCOC(=O)N1C(=O)[C@@]2(c3ccccc31)[C@H](C(=O)Nc1nc3ccccc3s1)[C@H]1C(=O)O[C@H](c3ccccc3)[C@H](c3ccccc3)N1[C@@H]2c1ccccc1OCCO	-0.49	2.38 (inactive)	-0.304 (inactive)	1.38 (inactive)	2.9 (inactive)	2.25 (inactive)	0.0795 (inactive)	-0.315 (inactive)	-0.236	0.0245
COCCOC(=O)N1C(=O)[C@@]2(c3cc(C#CCNC(N)=O)ccc31)[C@H](C(=O)Nc1nc3ccccc3s1)[C@H]1C(=O)O[C@H](c3ccccc3)[C@H](c3ccccc3)N1[C@@H]2c1ccc(O)cc1	0.0612	1.1 (inactive)	-0.355 (inactive)	0.582 (inactive)	0.558 (inactive)	1.37 (inactive)	0.0967 (inactive)	-0.211 (inactive)	-1.37	0.273
C[C@]1(C(=O)NC2CC2)c2ccccc2C(=O)N(Cc2cc(F)cc(C(F)(F)F)c2)[C@H]1c1ccc(CO)cc1	1.53	0.411 (inactive)	0.872 (inactive)	0.712 (inactive)	-0.646 (inactive)	1.34 (inactive)	0.425 (inactive)	0.401 (inactive)	1.04	0.195
CCCCN1CC=CC23O[C@@H]4/C=C\CCC(C)OC(=O)C4[C@H]2C(=O)N(CCO)[C@@H]3C1=O (stereo not given in full)	1	0.256 (inactive)	0.498 (inactive)	-0.252 (inactive)	0.0279 (inactive)	-0.348 (inactive)	0.32 (inactive)	-0.178 (inactive)	0.82	0.0026
COc1ccc(C(=O)Nc2ccc(CN3C(=O)[C@@]4(O[C@@H](CC(=O)N(CCO)Cc5ccccc5)[C@H]([Si](C)(C)c5ccc(OC)cc5)[C@H]4C)c4ccccc43)cc2)cc1	1.4	0.164 (inactive)	-0.952 (inactive)	-1.53 (inactive)	0.814 (inactive)	0.961 (inactive)	0.7 (inactive)	0.439 (inactive)	-1.29	0.101
COC(=O)[C@H](Cc1ccccc1)N1CC(C)(OC)O[C@@H](Cc2ccccc2)[C@H]1/C=C/C1CC1 (stereo not given in full)	0.0905	-0.968 (inactive)	-0.32 (inactive)	0.512 (inactive)	-0.532 (inactive)	0.815 (inactive)	-0.311 (inactive)	0.215 (inactive)	-0.249	0.0583
C=C(/C=C\CNS(=O)(=O)c1ccc(C)cc1)[C@H](O)[C@H]1CCCN1S(=O)(=O)c1ccccc1[N+](=O)[O-]	-0.527	0.487 (inactive)	-0.943 (inactive)	1.57 (inactive)	1.21 (inactive)	2.53 (inactive)	1.12 (inactive)	-0.23 (inactive)	-0.851	-0.0448
O=C(NCC(F)(F)F)[C@@H]1c2ccccc2C(=O)N(Cc2cc(C(F)(F)F)cc(C(F)(F)F)c2)[C@H]1c1ccc(CO)cc1	0.0606	1.26 (inactive)	0.885 (inactive)	0.398 (inactive)	-0.0249 (inactive)	0.378 (inactive)	0.783 (inactive)	1.41 (inactive)	1.1	0.295
CCOC(=O)C[C@H]1[C@H](OC(=O)c2ccc(-c3ccccc3)cc2)[C@@H](NC(=O)c2ccc(-c3ccccc3)cc2)c2cc(OCCCO)ccc2N1C(=O)c1ccccc1	-0.697	1.36 (inactive)	-1.01 (inactive)	-0.0085 (inactive)	0.0307 (inactive)	0.795 (inactive)	-0.168 (inactive)	-0.331 (inactive)	-0.967	0.0766
CC(C)(C)OC(=O)CC[C@]1(C(=O)N2CCOCC2)COC(c2ccc(OCCCO)cc2)=N1	0.329	-0.444 (inactive)	0.475 (inactive)	-0.0274 (inactive)	0.149 (inactive)	0.568 (inactive)	1.21 (inactive)	1.37 (inactive)	0.227	0.0996
